In all, about 5,500 compounds went through this assay and about 2,000 (36%) were called active. About 18% were inconclusive and are not listed. No stated cut-off is given here; in the data, active means normalized growth mostly below about 0.91 (no sharp cut-off); inconclusive means no clear call, values can overlap the other calls; inactive means mostly above about 0.92. Some of the results follow.
Experiment: chemical genetic growth profiling, strain panel (AID 1159580);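 further: tested at 20 µM; growth read once vehicle control cultures reached saturation at 30 °C; 1 = growth at the plate median or of vehicle wells; lower values mean less growth of the strain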
Conditions: S. cerevisiae deletion strains, growth OD
[1] = locus YAL040C, strain CLN3, hits give low values
[2] = locus YCL061C, strain MRC1 (second series), hits give low values
[3] = locus YDR363W, strain ESC2, hits give low values
[4] = locus YER002W, strain NOP16, hits give low values
[5] = locus YGR229C, strain SMI1, hits give low values
[6] = locus YMR307W, strain GAS1, hits give low values
[7] = locus YNL175C, strain NOP13, hits give low values
[8] = locus YNL197C, strain WHI3, hits give low values
[9] = locus YNL224C, strain SQS1, hits give low values
[10] = locus YOR083W, strain WHI5 (second series), hits give low values

Measured: normalized growth

CN[C@H](CC(C)C)C(=O)N[C@H]1C(=O)N[C@@H](CC(N)=O)C(=O)N[C@H]2C(=O)N[C@H]3C(=O)N[C@H](C(=O)N[C@H](C(=O)O)c4cc(O)cc(O)c4-c4cc3ccc4O)[C@H](O)c3ccc(c(Cl)c3)Oc3cc2cc(c3O[C@@H]2O[C@H](CO)[C@@H](O)[C@H](O)[C@H]2O[C@H]2C[C@](C)(N)[C@H](O)[C@H](C)O2)Oc2ccc(cc2Cl)[C@H]1O
inactive: [1] 0.985 | [2] 1.01 | [3] 1.01 | [4] 1.01 | [5] 1.03 | locus YMR263W, strain SAP30, hits give low values 0.997 | [6] 1 | locus YNL153C, strain GIM3, hits give low values 0.984 | [7] 1.01 | [8] 1.03 | [9] 0.991 | [10] 0.985

CCCN(CCC)CCc1cccc2c1CC(=O)N2
inactive: locus YAL021C, strain ccr4, hits give low values 0.978 | locus YAL026C, strain drs2, hits give low values 0.979 | locus YAL030W, strain snc1, hits give low values 0.981 | [1] 1.03 | locus YBL061C, strain skt5, hits give low values 0.963 | locus YBR009C, strain hhf1, hits give low values 0.984 | locus YBR023C, strain chs3, hits give low values 0.962 | locus YBR171W, strain sec66, hits give low values 0.96 | locus YBR231C, strain swc5, hits give low values 0.99 | locus YBR279W, strain paf1, hits give low values 0.977 | locus YCL011C, strain gbp2, hits give low values 0.981 | locus YCL016C, strain dcc1, hits give low values 0.964 | [2] 0.997 | locus YCL061C, strain MRC1, hits give low values 0.965 | locus YCL069W, strain vba3, hits give low values 0.966 | locus YCR088W, strain abp1, hits give low values 0.969 | locus YDL005C, strain med2, hits give low values 0.977 | locus YDL040C, strain nat1, hits give low values 0.977 | locus YDR001C, strain nth1, hits give low values 0.968 | locus YDR069C, strain doa4, hits give low values 0.983 | locus YDR137W, strain rgp1, hits give low values 0.951 | locus YDR159W, strain sac3, hits give low values 0.966 | locus YDR195W, strain ref2 0.949 | locus YDR297W, strain sur2, hits give low values 0.978 | locus YDR334W, strain swr1, hits give low values 0.954 | locus YDR335W, strain msn5, hits give low values 0.969 | [3] 1.03 | locus YDR392W, strain spt3, hits give low values 0.96 | locus YEL003W, strain gim4, hits give low values 0.973 | locus YEL037C, strain rad23, hits give low values 0.971 | locus YEL061C, strain CIN8 (second series), hits give low values 0.981 | [4] 1.02 | locus YER015W, strain faa2, hits give low values 0.987 | locus YER016W, strain bim1, hits give low values 0.975 | locus YER111C, strain swi4, hits give low values 0.955 | locus YER155C, strain BEM2 (second series), hits give low values 0.959 | locus YFR010W, strain ubp6, hits give low values 0.967 | locus YGL167C, strain pmr1, hits give low values 0.963 | locus YGL173C, strain kem1, hits give low values 0.969 | locus YGL227W, strain vid30, hits give low values 0.972 | locus YGL240W, strain doc1, hits give low values 0.991 | locus YGL253W, strain hxk2, hits give low values 0.993 | locus YGR078C, strain PAC10, hits give low values 0.988 | [5] 1.04 | locus YHR013C, strain ard1, hits give low values 0.94 | locus YHR027C, strain rpn1, hits give low values 0.959 | locus YHR030C, strain SLT2, hits give low values 0.947 | locus YHR079C, strain IRE1, hits give low values 0.941 | locus YHR142W, strain chs7, hits give low values 0.952 | locus YJL092W, strain hpr5, hits give low values 0.966 | locus YJL095W, strain BCK1 (second series), hits give low values 0.972 | locus YJL095W, strain BCK1, hits give low values 1.01 | locus YJL115W, strain asf1, hits give low values 0.958 | locus YJL129C, strain trk1, hits give low values 0.973 | locus YJL154C, strain vps35, hits give low values 0.974 | locus YJL164C, strain tpk1, hits give low values 0.981 | locus YJL166W, strain qcr8, hits give low values 0.988 | locus YJL187C, strain SWE1, hits give low values 0.976 | locus YJR066W, strain TOR1, hits give low values 0.94 | locus YJR075W, strain HOC1, hits give low values 1.01 | locus YKL160W, strain elf1, hits give low values 0.978 | locus YKR026C, strain gcn3, hits give low values 0.968 | locus YKR091W, strain srl3, hits give low values 0.983 | locus YLL001W, strain dnm1, hits give low values 0.977 | locus YLL026W, hits give low values 0.981 | locus YLL041C, strain sdh2, hits give low values 0.974 | locus YLR027C, strain aat2, hits give low values 0.972 | locus YLR113W, strain HOG1, hits give low values 1.03 | locus YLR221C, strain rsa3, hits give low values 0.975 | locus YLR258W, strain gsy2, hits give low values 0.979 | locus YLR262C, strain YPT6 (second series), hits give low values 0.976 | locus YLR320W, strain mms22, hits give low values 0.969 | locus YLR342W, strain FKS1, hits give low values 0.981 | locus YLR357W, strain rsc2, hits give low values 0.961 | locus YLR370C, strain arc18, hits give low values 0.96 | locus YLR384C, strain iki3, hits give low values 0.969 | locus YML120C, strain ndi1, hits give low values 0.972 | locus YMR058W, strain fet3, hits give low values 0.977 | locus YMR125W, strain sto1, hits give low values 0.967 | locus YMR129W, hits give low values 0.969 | locus YMR205C, strain PFK2, hits give low values 0.965 | locus YMR231W, strain pep5, hits give low values 0.975 | [6] 0.95 | locus YNL071W, strain lat1, hits give low values 0.984 | locus YNL128W, strain TEP1, hits give low values 0.989 | [7] 1.01 | locus YNL183C, strain NPR1, hits give low values 0.966 | [8] 0.999 | locus YNL209W, strain ssb2, hits give low values 0.97 | [9] 0.988 | locus YNL248C, strain rpa49, hits give low values 0.955 | locus YNL322C, strain KRE1 (second series), hits give low values 0.985 | locus YNL322C, strain KRE1, hits give low values 1.01 | locus YNR049C, strain mso1, hits give low values 0.966 | locus YOR001W, strain rrp6, hits give low values 0.972 | locus YOR070C, strain gyp1, hits give low values 0.974 | locus YOR080W, strain dia2, hits give low values 0.957 | [10] 1 | locus YOR083W, strain WHI5, hits give low values 0.975 | locus YOR106W, strain vam3, hits give low values 0.977 | locus YOR231W, strain MKK1, hits give low values 0.978 | locus YOR265W, strain rbl2, hits give low values 0.972 | locus YOR270C, strain vph1, hits give low values 0.944 | locus YOR290C, strain snf2, hits give low values 0.953 | locus YPL051W, strain arl3, hits give low values 0.975 | locus YPL078C, strain atp4, hits give low values 0.969 | locus YPL106C, strain sse1, hits give low values 0.99 | locus YPL240C, strain hsp82, hits give low values 0.976 | locus YPL241C, strain CIN2, hits give low values 1 | locus YPL256C, strain CLN2, hits give low values 0.943

Source: PubChem BioAssay AID1159580 (chemical genetic matrix, 2015)
